According to paper PMC5540273 (PLoS ONE, 2017):

Legend:
Settings in all cases: concentration: 1 μM, replicates: in singlicate; n = 1
[1] = system: T1, ERK8
T1 construct: gene MAPK15

[2] = system: ERN1
[3] = system: T2, FAK
T2 construct: gene PTK2

[4] = system: FER
[5] = system: FES
[6] = system: FGFR1
[7] = system: FGFR2
[8] = system: FGFR3
[9] = system: FGFR4
[10] = system: FGR
[11] = system: FLT1
[12] = system: FLT3-autoinhibited
[13] = system: FLT3
[14] = system: FLT4
[15] = system: FRK
[16] = system: FYN
[17] = system: GAK
[18] = system: T3, GCN2(Kin.Dom.2,S808G)
T3 construct: gene EIF2AK4

[19] = system: GRK1
[20] = system: T4, GRK2
T4 construct: gene ADRBK1
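Further: KINOMEscan kinase panel screen.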

Row | Structure (SMILES) | %Inh [1] [%] | %Inh [2] [%] | %Inh [3] [%] | %Inh [4] [%] | %Inh [5] [%] | %Inh [6] [%] | %Inh [7] [%] | %Inh [8] [%] | %Inh [9] [%] | %Inh [10] [%] | %Inh [11] [%] | %Inh [12] [%] | %Inh [13] [%] | %Inh [14] [%] | %Inh [15] [%] | %Inh [16] [%] | %Inh [17] [%] | %Inh [18] [%] | %Inh [19] [%] | %Inh [20] [%]
1 | COc1ccc(Nc2nccc(N3CCC(NC(=O)C(C)c4ccc(Cl)cc4)C3)n2)cc1 (stereo not drawn) [GSK1379735] | 44 | 0 | 0 | 28 | 12 | 8 | 36 | 17 | 3 | 10 | 21 | 5 | 10 | 5 | 0 | 15 | 11 | 9 | 7 | 0
2 | CSc1ccc(-c2nc3n(c2-c2ccncc2)CCC3)cc1 [SKF-105561] | 1 | 0 | 0 | 0 | 28 | 1 | 0 | 0 | 0 | 25 | 7 | 7 | 8 | 0 | 0 | 0 | 10 | 2 | 8 | 0
3 | Cc1ccccc1Cn1ccn2c(=O)cc(N3CCOCC3)nc12 [GSK2269905] | 0 | 0 | 0 | 18 | 9 | 0 | 2 | 0 | 19 | 31 | 10 | 2 | 0 | 0 | 14 | 26 | 1 | 4 | 0 | 0
4 | Cc1nccc(-c2c(-c3ccc(F)cc3)ncn2CCCN2CCOCC2)n1.Cl [SB-282975] | 9 | 0 | 35 | 26 | 12 | 38 | 22 | 33 | 0 | 0 | 21 | 19 | 6 | 23 | 2 | 9 | 9 | 0 | 78 | 0
5 | CCCCc1nn2ncccc2c1-c1ccnc(NC2CC2)n1 [GW684374] | 0 | 0 | 0 | 0 | 0 | 0 | 0 | 5 | 0 | 7 | 61 | 0 | 29 | 0 | 0 | 23 | 72 | 0 | 0 | 0
6 | c1ccc(-c2ccnc3[nH]ccc23)cc1 [SB-693578] | 0 | 11 | 0 | 0 | 0 | 0 | 0 | 7 | 13 | 2 | 1 | 8 | 0 | 8 | 0 | 0 | 90 | 0 | 6 | 0
7 | COC(=O)C(NC(=O)NC1CCN(c2ccnc(Nc3ccc(F)cc3)n2)C1)c1ccccc1 (stereo not drawn) [GSK1379712] | 0 | 4 | 0 | 19 | 0 | 0 | 0 | 7 | 19 | 8 | 14 | 8 | 0 | 0 | 0 | 31 | 0 | 2 | 0 | 4
8 | COc1ccc(-c2coc3ccc(-c4nnc(C)o4)cc23)cc1 | 0 | 0 | 0 | 0 | 22 | 0 | 4 | 4 | 0 | 36 | 0 | 0 | 0 | 0 | 0 | 2 | 0 | 0 | 12 | 0
9 | Fc1ccc(-c2nc[nH]c2-c2ccncc2)cc1 [SB-217360] | 4 | 43 | 0 | 23 | 0 | 0 | 0 | 0 | 0 | 0 | 0 | 0 | 5 | 9 | 0 | 0 | 57 | 0 | 25 | 0
10 | O=C(Nc1n[nH]c2cc(-c3ccsc3)ccc12)C1CC1 [SB-732932] | 92.4 | 8 | 6 | 0 | 0 | 1 | 0 | 3 | 0 | 13 | 14 | 29 | 75 | 0 | 0 | 4 | 28 | 0 | 0 | 0
11 | COc1ccc(CSc2nnc(-c3ccc4nccn4c3)o2)cc1C(F)(F)F | 39 | 0 | 0 | 4 | 14 | 4 | 4 | 0 | 0 | 19 | 35 | 25 | 15 | 9 | 0 | 0 | 6 | 0 | 5 | 0
12 | Nc1cccc(-c2ccc3c(N)n[nH]c3c2)n1 [GSK2192730] | 0 | 24 | 0 | 0 | 0 | 0 | 0 | 0 | 0 | 10 | 0 | 13 | 0 | 0 | 0 | 29 | 17 | 0 | 21 | 0
